ELG1 repair inh: blocks ELG1-dependent DNA repair in HEK293T cells | HEK293T ELG1-luciferase reporter, luminescence, 16 h; DNA damage induced by 5-fluorouridine | 330,000 tested, 2.3% active | Potency, µM (series often up to 46.1 µM), hits mostly inhibitors; also: nearly all actives have a fitted effect of over 55% in size
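Reporter activity after DNA damage by 5-fluorouridine is monitored. Compound-treated cells incubate 16 hr at 37 °C, then ONE-Glo is added for 30 min before luminescence reading.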
DT40 TDP1 no CPT: qHTS for Inhibitors of human tyrosyl-DNA phosphodiesterase 1 (TDP1): qHTS in cells in absence of CPT | 420,000 tested, 15% active | Potency, µM (highest dose often 46.2 µM), hits mostly inhibitors | DT40 Tdp1-/- hTDP1 cells, no CPT, ATP luminescence, 48 h; also: nearly all actives have a fitted effect of over 55% in size
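Luminescent ATP content (CellTiter-Glo) served as the growth readout. Knockout chicken DT40 cells expressing human TDP1 were exposed to compounds without camptothecin for a minimum 48 hr at 37 °C.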
IL1B secr inh: blocks inflammasome-driven IL-1 beta release; THP-1 LPS/ATP IL-1B secretion, AlphaLISA, 16 h; active compounds read low; 360,000 tested, 4.7% active; activity change, % at 57.5 µM; in the data active = activity change below about -50%; inconclusive = mostly about -30% to -49%
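THP-1 cells pretreated 1 hr with compounds (up to 57.5 uM final), then stimulated with LPS (250 ng/mL final) plus ATP (1.25 mM final); secreted IL-1B measured by AlphaLISA after 16 hr, decreased signal indicating inhibition.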
RORg inh: inhibitors of mouse ROR gamma transcriptional activity. Potency, µM (highest dose often 53.6 µM), usual class: inhibitors. P51450. 310,000 tested, 5.4% active. Drosophila S2 Gal4-RORgamma UAS-luciferase reporter, 20 h; also: nearly all actives have a fitted effect of over 60% in size
Target sequence (P51450 whole entry, looked up, the tested form may be a part): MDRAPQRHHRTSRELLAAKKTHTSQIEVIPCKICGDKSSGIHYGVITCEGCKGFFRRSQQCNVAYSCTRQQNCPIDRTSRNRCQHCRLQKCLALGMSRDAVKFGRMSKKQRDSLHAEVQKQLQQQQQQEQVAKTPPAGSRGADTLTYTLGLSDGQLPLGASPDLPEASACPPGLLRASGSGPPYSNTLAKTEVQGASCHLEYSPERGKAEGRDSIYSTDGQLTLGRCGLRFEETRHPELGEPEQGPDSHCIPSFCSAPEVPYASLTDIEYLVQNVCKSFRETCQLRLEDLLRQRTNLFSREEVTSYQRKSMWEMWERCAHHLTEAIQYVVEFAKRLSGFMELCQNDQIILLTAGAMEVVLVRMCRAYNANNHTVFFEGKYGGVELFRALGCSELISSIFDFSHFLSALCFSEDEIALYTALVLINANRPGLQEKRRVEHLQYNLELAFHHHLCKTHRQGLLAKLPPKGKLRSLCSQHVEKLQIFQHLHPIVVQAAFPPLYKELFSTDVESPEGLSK
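Luciferase reporter read in Schneider cells carrying Gal4-RORγ (mouse) and UAS-Photinus luciferase; cells given compound 1 h before 700 uM copper sulfate induction, then incubated 20 h at ambient temperature.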
VP16 counter: counter-screen for ROR gamma inhibitors: Gal4-VP16 reporter; Drosophila S2 Gal4-VP16 UAS-luciferase, luminescence, 20 h; Potency, µM (highest dose often 53.6 µM), most hits filed as inhibitors; 310,000 tested, 3.5% active; AID 2546;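 also: Gal4-VP16 expression switched on by copper sulfate through the metallothionein promoter; nearly all actives have a fitted effect of over 50% in size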
TDP1 cell CPT: DT40-hTDP1 cell growth loss with CPT; chicken DT40 Tdp1-/-;hTDP1 cells + 20 nM CPT, ATP luminescence, 48 h; AID 686979; 420,000 tested, 12% active; Potency, µM (series often up to 46.2 µM), hits mostly inhibitors; also: nearly all actives have a fitted effect of over 55% in size
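Chicken DT40 Tdp1-/- cells complemented with human TDP1, 400 cells/well, exposed to compounds plus 20 nM camptothecin for at least 48 h at 37 C; viability read as ATP content by CellTiter-Glo luminescence.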
Numbers stand for hits; [ ] = remark or other dose. In the library only some 21% were active in any assay of this set; here they are far more common. Unless noted, calls follow the shape of the dose curve; as a rule, active = well fitted curve in the direction sought with a large enough effect; inconclusive = small, poorly fitted or top-dose-only effect, or another doubt; inactive = no such curve, though single readings can be large; an effect the other way counts as inactive or inconclusive.

For COc1ccc(NC(=O)c2cccc3c2C(=O)N(C2CCCCC2)C3)cc1 the results were ELG1 repair inh inconclusive, DT40 TDP1 no CPT 18µM, IL1B secr inh inactive, RORg inh inactive, VP16 counter inactive and TDP1 cell CPT 18µM.
CSCCC(NS(=O)(=O)c1ccc2c(c1)oc(=O)n2C)C(=O)N1CCN(c2cc(C)ccc2C)CC1 (stereo unspecified) was read as DT40 TDP1 no CPT 23µM and TDP1 cell CPT inconclusive.
Screening Nn1c(COc2cccc(Br)c2)nnc1SCC(=O)NCC1CCCO1 (stereo unspecified) returned ELG1 repair inh inactive, DT40 TDP1 no CPT inactive, IL1B secr inh inactive and TDP1 cell CPT inactive.
Screening CCOc1ccc(N(CC)S(=O)(=O)N2CCCC(C(=O)Nc3cc(Cl)ccc3C)C2)cc1 (stereo unspecified) returned DT40 TDP1 no CPT 16µM and TDP1 cell CPT 21µM.
Screening CCOC(=O)C1CCCN(C(=O)c2cc(-c3ccccc3)cs2)CC1 (stereo unspecified) returned DT40 TDP1 no CPT inconclusive, IL1B secr inh inactive and TDP1 cell CPT inconclusive.
Cc1cc(/C=C2\NC(=S)N(C)C2=O)ccc1N1CCCC1 was read as ELG1 repair inh inactive, DT40 TDP1 no CPT inconclusive, IL1B secr inh inactive, RORg inh 3.55µM, VP16 counter inconclusive and TDP1 cell CPT inconclusive.
Screening CCOC(=O)Cc1csc(/N=C/c2c(O)n(-c3ccc(C)cc3C)c(=O)c3ccccc23)n1 returned ELG1 repair inh inconclusive, DT40 TDP1 no CPT 16.4µM, IL1B secr inh inactive, RORg inh inactive, VP16 counter inactive and TDP1 cell CPT inconclusive.
For O=C(NCC1CCCO1)c1ccc(F)c2ccccc12 (stereo unspecified) the results were ELG1 repair inh inactive, DT40 TDP1 no CPT inactive, IL1B secr inh inactive, RORg inh inactive, VP16 counter inactive and TDP1 cell CPT inactive.
For CCC(=O)Nc1ccc(C(=O)COC(=O)c2sc(C)nc2C)cc1 the results were ELG1 repair inh inactive, DT40 TDP1 no CPT inactive, IL1B secr inh inactive and TDP1 cell CPT inconclusive.
`C#CCOCCOCCOCCNc1nc(N2CCN(C(=O)Cn3cc(CCCCN)nn3)CC2)nc(N2CCN(C(=O)Cn3cc(CC(C)O)nn3)CC2)n1` (stereo unspecified) gave ELG1 repair inh inactive, DT40 TDP1 no CPT inactive, IL1B secr inh inactive, RORg inh inactive, VP16 counter inactive and TDP1 cell CPT inactive.
For COc1cc([N+](=O)[O-])cc(/C=N/NC(=O)CSc2nnc(-c3ccccc3)n2C)c1O the results were ELG1 repair inh inconclusive, DT40 TDP1 no CPT inactive, IL1B secr inh inactive, RORg inh inactive, VP16 counter inactive and TDP1 cell CPT inactive.
For O=C(Nc1ccc(Cl)cc1F)c1cc(S(=O)(=O)NC2CCCCCC2)ccc1F the results were DT40 TDP1 no CPT inconclusive and TDP1 cell CPT 21µM.
For CCCCN1C(=O)C(NC(C)=O)c2cc(Br)ccc21 (stereo unspecified) the results were ELG1 repair inh inactive, DT40 TDP1 no CPT 20.6µM, IL1B secr inh inactive, RORg inh inactive, VP16 counter inactive and TDP1 cell CPT inconclusive.
CNc1snc(C)c1C(=O)OCC(=O)c1ccc(Cl)cc1 was read as ELG1 repair inh inactive, DT40 TDP1 no CPT 9.2µM, IL1B secr inh inactive and TDP1 cell CPT 13µM.
For COc1ccc(-n2c(SCC(=O)Nc3cccc(C(=O)O)c3)nnc2-c2ccco2)cc1 the results were ELG1 repair inh inactive, DT40 TDP1 no CPT inactive, IL1B secr inh inactive, RORg inh inactive, VP16 counter inactive and TDP1 cell CPT inactive.
O=C1CCCC=C1[C@@H](O)COCc1ccccc1 was read as RORg inh inactive[10 µM] and VP16 counter inactive[10 µM].
`CCNC(=O)CNC(=O)c1nn(Cc2ccccc2)c(=O)c2ccccc12` gave ELG1 repair inh inactive, DT40 TDP1 no CPT inactive, IL1B secr inh inactive, RORg inh inactive, VP16 counter inactive and TDP1 cell CPT inactive.
COc1ccc(-c2cc(C(=O)N3CCCCCC3)c3ccccc3n2)c(OC)c1 was read as ELG1 repair inh inconclusive, DT40 TDP1 no CPT 12µM, IL1B secr inh inconclusive, RORg inh inactive, VP16 counter inactive and TDP1 cell CPT inconclusive.
